Sampled rows, rich in hits. Any-hit rate of the full collection: about 2.7%.
TCR-CD3 inh: human TCR-CD3 binding inhibition. 360,000 tested, 0.37% active. TAMRA-labeled TCR probe fluorescence, biochemical. AID 651800. inhibition, % at 9.4 µM; in the data active means inhibition above about 19%;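 further: recombinant mutant TCR 2C K166C tagged with TAMRA read by polarization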
PAFAH1B3 inh: inhibitors of human PAFAH1B3 | Q15102 | recombinant PAFAH1B3, FP-rhodamine probe, fluorescence polarization | inhibition, % at 3.39 µM | 340,000 tested, 0.28% active;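 active means inhibition above the screen-wide average of all tested compounds plus 3 SD, cut at about 25% in these data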
PAFAH2 FP inh: inhibitors of human PAFAH2 | Q99487 | recombinant PAFAH2, FP-rhodamine activity probe, fluorescence polarization | inhibition, % at 3.39 µM | 340,000 tested, 0.99% active | AID 492956;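 active means inhibition above the mean over all tested compounds plus 3 SD, cut at about 30% in these data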;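 further: inhibitors block probe labeling of enzyme so polarization drops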
PAFAH1B2 FP inh: inhibitors of human PAFAH1B2. 340,000 tested, 1.2% active. recombinant PAFAH1B2, FP-rhodamine activity probe, fluorescence polarization. AID 492953. P68402. inhibition, % at 3.39 µM;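 active means inhibition above the mean of all tested compounds plus 3 SD, cut at about 24% in these data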
Target sequence (P68402 whole entry, looked up): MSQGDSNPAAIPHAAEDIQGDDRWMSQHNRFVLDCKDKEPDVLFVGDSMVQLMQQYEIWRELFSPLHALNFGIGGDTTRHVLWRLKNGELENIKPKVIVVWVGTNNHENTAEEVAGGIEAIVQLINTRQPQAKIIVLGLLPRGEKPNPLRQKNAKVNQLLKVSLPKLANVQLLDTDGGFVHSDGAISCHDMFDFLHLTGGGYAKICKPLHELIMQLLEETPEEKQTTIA
pPAFAH FP inh: inhibitors of human plasma PAF acetylhydrolase (pPAFAH). Q13093. recombinant pPAFAH, FP-rhodamine probe fluorescence polarization. inhibition, % at 3.39 µM. 330,000 tested, 1.5% active;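 active means inhibition above the mean inhibition across the screen plus 3 SD, cut at about 25% in these data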;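 further: inhibitors block binding of the rhodamine activity-based probe so polarization drops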
Target sequence (Q13093 whole entry, looked up): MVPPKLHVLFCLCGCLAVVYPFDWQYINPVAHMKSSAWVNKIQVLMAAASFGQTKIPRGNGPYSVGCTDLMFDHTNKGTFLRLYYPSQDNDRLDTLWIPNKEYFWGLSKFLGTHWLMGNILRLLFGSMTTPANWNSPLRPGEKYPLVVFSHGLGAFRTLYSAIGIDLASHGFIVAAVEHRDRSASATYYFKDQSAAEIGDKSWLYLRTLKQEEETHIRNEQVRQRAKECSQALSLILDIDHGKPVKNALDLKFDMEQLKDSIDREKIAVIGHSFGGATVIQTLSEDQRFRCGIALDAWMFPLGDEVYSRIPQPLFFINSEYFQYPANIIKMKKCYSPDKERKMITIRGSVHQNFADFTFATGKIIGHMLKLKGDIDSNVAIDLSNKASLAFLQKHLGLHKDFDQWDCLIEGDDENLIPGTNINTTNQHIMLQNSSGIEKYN
Large screens that a line does not name were inactive.

NC(=O)c1ccc(NC(=O)COC(=O)c2cc3c(s2)CCC3)cc1	none
O=C(Cn1nc(Br)nc1Br)c1ccccc1	PAFAH1B3 inh 46.7, PAFAH2 FP inh 51.5, PAFAH1B2 FP inh 29.4
C[C@H](CO)N1C[C@H](C)[C@@H](CN(C)S(=O)(=O)c2cn(C)cn2)Oc2ccc(NS(=O)(=O)c3ccccc3)cc2C1=O	none
Nc1ccc(N=Nc2ccccc2)c2cccnc12	pPAFAH FP inh 27.9
COc1cc2cncc(Cc3ccc(Cl)cc3)c2cc1OC	none (no result: TCR-CD3 inh)
Cc1ccc(-c2[nH]c(-c3ccc(C(=O)O)cc3)nc2-c2ccccc2)cc1	pPAFAH FP inh 31
Cc1ccc(COc2ccc(/C=N/O)cc2)cc1	PAFAH1B2 FP inh 33.2
O=C(OCCOc1cccc(Cl)c1)c1cc(S(=O)(=O)N2CCOCC2)ccc1F	pPAFAH FP inh 31.0
CC1CCN(c2ccccc2NC(=O)c2cc([N+](=O)[O-])ccc2N2CCOCC2)CC1	PAFAH1B2 FP inh 27
O=C(COc1ccc(Cl)cc1)NC1=NN(c2ccccc2)C(=O)C1	PAFAH1B2 FP inh 67.5
Cc1ccc(S(=O)(=O)N2CCC(=O)N(CCOCc3ccc(C(F)(F)F)cc3)CC2)cc1	pPAFAH FP inh 30.5
CC(C)N(C(=O)COC(=O)c1ccc(Cl)nc1)C(C)C	none
COc1ccc(CCNC(=O)COC(=O)/C=C/c2cccc(F)c2)cc1	none
COC(=O)c1ccc(CS(=O)(=O)c2ccc(C)cc2)o1	none
Oc1ccc(/C=N/Nc2ccc3ccccc3c2)c(O)c1	pPAFAH FP inh 25
O=C(c1cccc(NS(=O)(=O)c2ccc(Br)cc2)c1)N1CCN(c2ccccc2O)CC1	PAFAH1B2 FP inh 24.5 (no result: pPAFAH FP inh)
CN(CC(=O)Nc1ccccc1Br)C(=O)c1cc([N+](=O)[O-])ccc1N1CCOCC1	PAFAH1B3 inh active, PAFAH2 FP inh 139, PAFAH1B2 FP inh 176
O=C(O)c1ccc2nc(-c3ccco3)c(-c3ccco3)nc2c1	PAFAH1B3 inh 52, PAFAH2 FP inh 40, PAFAH1B2 FP inh 24 (no result: pPAFAH FP inh)
Cc1ccc(C(=O)NC2CCCC2)cc1S(=O)(=O)N1CCCCC1	none
CN(C)c1ccc(N=Cc2ccco2)cc1	pPAFAH FP inh 27.7 (no result: TCR-CD3 inh)
C[C@@H]1OC(C2CCCCC2)N(C)[C@H]2C[C@H]3c4[nH]c5cccc(-c6ccccc6)c5c4CCN3C(=O)[C@@H]12 (stereo not given in full)	none (no result: PAFAH1B3 inh, PAFAH2 FP inh, PAFAH1B2 FP inh, pPAFAH FP inh)
O=C(N/N=C/c1ccc([N+](=O)[O-])o1)c1ccccc1NS(=O)(=O)c1cccs1	pPAFAH FP inh 33.9
CNC(=O)NC(=O)C(C)OC(=O)c1ccc(Cl)c(S(=O)(=O)Nc2ccc(F)cc2)c1 (stereo not given)	pPAFAH FP inh 28.9
COc1cc(/C=C2\S/C(=N/S(=O)(=O)Cc3ccccc3)NC2=O)c([N+](=O)[O-])cc1OC	none
Cc1ccc(-n2c(SCC(=O)N3CCCCC3)nc(O)c(Cc3ccccc3)c2=O)cc1	none
CN1OC[C@@H]2CN(C(=O)CCc3ccccc3)[C@H](c3cccc(-c4ccc(C#N)cc4)c3)C[C@@H]21	none (no result: pPAFAH FP inh)
C=CCN=C1NC(c2cccc(F)c2)C(C(=O)OC)=C(C)N1Cc1ccccc1C(F)(F)F (stereo not given)	none (no result: PAFAH1B3 inh, PAFAH2 FP inh, PAFAH1B2 FP inh, pPAFAH FP inh)
O=C(CCNS(=O)(=O)c1ccccc1)OCC(=O)c1ccc(F)cc1	pPAFAH FP inh 34
CCOc1ccc(S(=O)(=O)NCCC(=O)N2CCN(c3ncccn3)CC2)cc1	none
Cc1ccc(NC(=O)c2cc(N3C(=O)C4CC=CCC4C3=O)ccc2N2CCOCC2)cc1Cl (stereo not given)	pPAFAH FP inh 25.8 (no result: TCR-CD3 inh)
CCCc1c(-c2ccc(O)cc2)nn(-c2ccc(O)cc2)c1-c1ccc(O)cc1	pPAFAH FP inh 33 (no result: TCR-CD3 inh)
COc1ccc(OC)c(/C=C2\SC(N3CCCC(C)C3)=NC2=O)c1 (stereo not given)	pPAFAH FP inh 27
CC(=N\NC(=O)c1ccc([N+](=O)[O-])cc1)/C(=N/O)C(=O)Nc1ccccc1	none
COc1cc(NC(=O)COC(=O)/C=C/c2ccc(O)c(OC)c2)cc(OC)c1	none
COc1ccc(C#CC2=CC(=O)CC(C)(C)C2)cc1	none (no result: PAFAH1B3 inh, PAFAH2 FP inh, PAFAH1B2 FP inh, pPAFAH FP inh)
CC(C)N(Cc1ccccc1)S(=O)(=O)c1ccc(-n2cccn2)cc1	none (no result: PAFAH1B3 inh, PAFAH2 FP inh, PAFAH1B2 FP inh, pPAFAH FP inh)
COc1ccc(CN(C)C(=O)c2cccc(NS(=O)(=O)c3ccccc3)c2)c(OC)c1	none
CC(C)=CCC/C(C)=C/CNC(=O)C[C@H]1C[C@H](C(=O)N(C(C)C)C(C)C)[C@@]2(C)c3[nH]c4cc(-c5ccco5)ccc4c3CCN2C1=O	pPAFAH FP inh 27.0
O=C(c1cc(S(=O)(=O)N2CCN(c3ccccc3)CC2)ccc1Cl)N1CCCCCCC1	pPAFAH FP inh 32
Cc1ccc(N2CCN(C(=O)N3CCOCC3)CC2)cc1C	none
Cc1csc2c(N3CCN(C(=S)Nc4ccc(F)cc4F)CC3)ncnc12	none
Cc1ccc(S(=O)(=O)NNC(=O)c2cnn(-c3ccccc3)c2-n2cccc2)cc1	PAFAH1B2 FP inh 28.2
O=C(Cn1[nH]c(=O)c2ccccc2c1=O)OCC(=O)c1ccc(Br)cc1	none
CC(CC(=O)O)CC(=O)Nc1cc([N+](=O)[O-])ccc1O (stereo not given)	none
COc1ccc(C2C(C#N)=C(N)Oc3n[nH]c(C)c32)cc1Cn1nc(C)c([N+](=O)[O-])c1C (stereo not given)	none
O=C(Nc1ccc(N2CCCC2)cc1)c1ccc2ccccc2c1	pPAFAH FP inh 34
CC1(OC(=O)c2cccs2)C(=O)C=C2C=C(c3ccc(C#N)cc3)OC=C2C1=O (stereo not given)	pPAFAH FP inh 44.6 (no result: TCR-CD3 inh, PAFAH1B3 inh, PAFAH2 FP inh, PAFAH1B2 FP inh)
CN(C)C/C=C(/c1ccc(Br)cc1)c1cccnc1	none
O=C1CCCc2c1cc(-c1ccccc1)n2-c1ccccc1	PAFAH1B2 FP inh 25
COC(=O)c1cc2c(c3c4cc(C)ccc4n(S(=O)(=O)c4ccc(OC)cc4)c13)C(=O)N(Cc1ccc(C(F)(F)F)cc1)C2	none (no result: PAFAH1B3 inh, PAFAH2 FP inh, PAFAH1B2 FP inh, pPAFAH FP inh)
N=C1/C(=C\c2ccc(-c3ccc(C(=O)O)cc3)o2)C(=O)N=C2SC=C(c3ccccc3)N12	PAFAH2 FP inh 34, PAFAH1B2 FP inh 28 (no result: pPAFAH FP inh)
CCn1c(SCC(=O)NC2CCCC2)nnc1-c1ccccn1	none
Cc1ccc(NC2=C(N3CCOCC3)C(=O)c3ccccc3C2=O)cc1	PAFAH1B3 inh 32.7, PAFAH2 FP inh 33.1
Cc1ccc(NS(=O)(=O)c2ccc3c(c2)CC(=O)N3)c(C)c1	pPAFAH FP inh 33
O=C(COC(=O)/C=C/c1cccc(F)c1)NNC(=O)c1ccccc1	none
O=C(Nc1ccc2nc(-c3ccco3)c(-c3ccco3)nc2c1)NC1CC1	PAFAH1B3 inh 36, PAFAH2 FP inh 35 (no result: TCR-CD3 inh, pPAFAH FP inh)
COc1cc(S(=O)(=O)Nc2cccc(C)c2)ccc1NC(=O)c1cccnc1	pPAFAH FP inh 30
